Bioassay records as filed in PubChem BioAssay.
ELG1 genotox – qHTS screen for small molecules that induce genotoxicity in human embryonic kidney (HEK293T) cells expressing luciferase-tagged ELG1. HEK293T ELG1-luciferase reporter, luminescence, 16 h. Potency, µM (doses to about 46 µM), for inactives: top-dose activity change, positive = activation, actives largely listed as activators. 330,000 compounds, 1.3% hits; further: % of control where 0% means no effect; nearly all actives have a fitted effect of over 60% in size
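Genotoxicity was scored as increased ELG1-luciferase reporter signal, measured by ONE-Glo luminescence (30 min, room temperature). Compound or vehicle exposure of the HEK293T reporter cells lasted 16 hr at 37°C.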
SMN2 splice enh – qHTS Assay for Enhancers of SMN2 Splice Variant Expression; HEK293 SMN2-luciferase splicing reporter, luminescence, 30-36 h; Potency, µM (series often up to 46.1 µM), for the others: top-dose activity change, positive = activation, actives largely listed as activators; 210,000 compounds, 2.8% hits; AID 1458, 2008; further: % of control where 0% means no effect; nearly all actives have a fitted effect of over 55% in size
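HEK293 cells carry an SMN2 […]–luciferase reporter in which exon 7 inclusion puts luciferase in frame. Cells were plated 10-12 h before compound addition, then incubated 30-36 h at 37C. ONE-Glo luminescence was read; sodium butyrate at 4.5 mM final served as control.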
Rab9 prom act – qHTS Assay for Rab9 Promoter Activators; Huh7 Rab9 promoter-luciferase reporter, luminescence, 24 h; Potency, µM (highest dose often 9.22 µM), inactives show top-dose activation, negative = inhibition, actives largely listed as activators; 320,000 compounds, 2.8% hits; AID 485297, 2010; further: % of control where 0% means no effect; nearly all actives have a fitted effect of over 60% in size
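Huh7 cells stably carrying Rab9 promoter–luciferase reporter, plated 1500 cells/well, compound added after 2 h and incubated 24 h at 37 °C; luciferase luminescence then read after 10 min with detection reagent.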
FLuc modulator – qHTS profiling assay for firefly luciferase inhibitor/activator using purifed enzyme and Km concentrations of substrates (counterscreen for miR-21 project); purified FLuc, Km substrates, luminescence inhibition; Potency, µM (top dose mostly 57.5 µM), without a hit: top-dose activity change, negative = inhibition, actives largely listed as inhibitors; 360,000 compounds, 6.9% hits; AID 588342, 2011;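 further: plate controls were vehicle for no effect and reference inhibitor for full effect; nearly all actives have a fitted effect of over 55% in size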
Target sequence (P08659 whole entry, looked up): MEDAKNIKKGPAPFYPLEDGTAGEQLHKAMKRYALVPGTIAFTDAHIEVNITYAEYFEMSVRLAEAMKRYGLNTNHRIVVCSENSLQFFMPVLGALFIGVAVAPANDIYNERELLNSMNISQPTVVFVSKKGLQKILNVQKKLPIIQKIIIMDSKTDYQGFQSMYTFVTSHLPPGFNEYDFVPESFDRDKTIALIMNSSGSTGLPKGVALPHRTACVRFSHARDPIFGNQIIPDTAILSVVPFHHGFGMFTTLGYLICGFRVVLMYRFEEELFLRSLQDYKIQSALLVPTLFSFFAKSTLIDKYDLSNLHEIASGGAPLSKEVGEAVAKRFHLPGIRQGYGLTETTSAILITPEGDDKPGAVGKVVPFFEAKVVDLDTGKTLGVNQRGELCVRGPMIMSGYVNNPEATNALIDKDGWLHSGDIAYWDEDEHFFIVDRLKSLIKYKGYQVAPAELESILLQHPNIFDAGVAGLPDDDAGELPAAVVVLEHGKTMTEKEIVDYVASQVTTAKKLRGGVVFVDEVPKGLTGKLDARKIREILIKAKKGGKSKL
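Purified P. pyralis luciferase, 10 nM final, with Km-level 10 uM D-luciferin and 10 uM ATP in 50 mM Tris acetate pH 7.5, 10 mM Mg acetate, 0.01% Tween-20, 0.05% BSA; 6-point qHTS titration about 60 µM downward; luminescence read.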
NPC1 promoter act – qHTS Assay for NPC1 Promoter Activators; 320,000 compounds, 2.4% hits; Huh7 NPC1 promoter luciferase reporter, 24 h; AID 485313, 2010; Potency, µM (highest dose often 9.22 µM), for the others: top-dose activation, hits mostly activators; further: % of control where 0% means no effect; nearly all actives have a fitted effect of over 60% in size
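Luciferase expression driven by the NPC1 promoter was measured in stably transfected Huh7 cells after a 24 h compound incubation, using a luciferase reagent and a luminescence read.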
* marks the source's active call; other numbers are inactive results. This is a sample that favours compounds with a hit; in the whole collection about 7.4% have one here. The call rests on the fitted dose curve; in most records, active means well fitted curve in the direction sought with a large enough effect; inconclusive means small, poorly fitted or top-dose-only effect, or another doubt; inactive means no such curve, though single readings can be large; an effect the other way counts as inactive or inconclusive. Potency means the concentration at half of the fitted maximal effect.

`Cc1[nH]n(C(N)=S)c(=O)c1N=Nc1cc(-c2ccc(Br)cc2)[nH]n1` gave ELG1 genotox 8.4%, SMN2 splice enh inconclusive, Rab9 prom act inconclusive, FLuc modulator 1.69µM* and NPC1 promoter act 22.4%.
O=C(/C=C/c1ccco1)N1CCc2ccccc21 was read as ELG1 genotox 1.03µM*, SMN2 splice enh 10µM*, Rab9 prom act 0.794µM*, FLuc modulator 2.13µM* and NPC1 promoter act 1.78µM*.
For CCc1ccc(-c2nc(CSCC(=O)N3CCN(c4ccc(F)cc4)CC3)c(C)o2)cc1 the results were SMN2 splice enh 3.9% and FLuc modulator -5.4%.
CCOc1ccc(OCc2ccc(C(=O)Nc3ccc(Cl)cn3)o2)cc1 was read as ELG1 genotox 0.8%, SMN2 splice enh 17.8µM*, Rab9 prom act 27.6%, FLuc modulator inconclusive and NPC1 promoter act inconclusive.
Screening Cc1ccccc1-c1cc(-n2ccnc2)ncn1 returned SMN2 splice enh -3.0%.
Screening CSc1ccc(/C=N/NC(=O)COc2ccc(Br)cc2Cl)cc1 returned ELG1 genotox 1.9%, Rab9 prom act 0.2%, FLuc modulator -4.7% and NPC1 promoter act 4.4%.
Screening Fc1ccc(N/N=C/C=C/c2ccccc2)c(F)c1 returned ELG1 genotox inconclusive, SMN2 splice enh inconclusive, Rab9 prom act inconclusive, FLuc modulator 26.9µM* and NPC1 promoter act inconclusive.
COC(=O)c1ccccc1OCC(=O)NC1CCCCC1 was read as ELG1 genotox 20.6µM*, SMN2 splice enh 4.8%, Rab9 prom act 22.6%, FLuc modulator inconclusive and NPC1 promoter act 15.7%.
Screening Cc1cccc2nc(CSc3ccc(Cl)cc3)cn12 returned ELG1 genotox inconclusive, SMN2 splice enh 11.2µM*, Rab9 prom act 2.24µM*, FLuc modulator 9.53µM* and NPC1 promoter act 3.16µM*.
O=C(COc1ccc2oc(-c3ccco3)cc(=O)c2c1)N1CCCCC1 was read as ELG1 genotox -0.8%, SMN2 splice enh 3.0%, Rab9 prom act 3.5%, FLuc modulator 16.9µM* and NPC1 promoter act 3.1%.
COc1cccc2c1Oc1ncccc1N(C(=O)CCC(=O)NCCC(C)C)C2 was read as FLuc modulator -2.0%.
For COc1ccc(NC(=O)c2noc3c2CCCCC3)cc1 the results were ELG1 genotox inconclusive, SMN2 splice enh 7.94µM*, Rab9 prom act inconclusive, FLuc modulator 12µM* and NPC1 promoter act 1.41µM*.
COc1ccc(S(=O)(=O)N2CCC(C(=O)NCc3ccccc3)CC2)cc1OC was read as ELG1 genotox 0.2%, SMN2 splice enh -0.7%, Rab9 prom act -5.3%, FLuc modulator -0.1% and NPC1 promoter act -4.7%.
CCCNc1ccc(C(=O)OCC)cc1[N+](=O)[O-] was read as ELG1 genotox inconclusive, SMN2 splice enh -10.6%, Rab9 prom act inconclusive, FLuc modulator 26.9µM* and NPC1 promoter act inconclusive.
For O=C(Nc1ccncc1)c1ccc2ncsc2c1 the results were ELG1 genotox inconclusive, Rab9 prom act 19.1%, FLuc modulator -18.2% and NPC1 promoter act 24.9%.
For Cc1cccc(Nc2nnc(SCC3CCCCO3)s2)c1C (stereo not given) the results were ELG1 genotox 2.5%, SMN2 splice enh inconclusive, Rab9 prom act 19.3%, FLuc modulator 9.53µM* and NPC1 promoter act inconclusive.
For Cc1cc(NCCCN2CCOCC2)n2ncc(-c3ccc(Cl)cc3)c2n1 the results were ELG1 genotox inconclusive, SMN2 splice enh 24.3%, Rab9 prom act inconclusive, FLuc modulator 16.9µM* and NPC1 promoter act inconclusive.
Screening O=C(Cn1cc(C(F)(F)F)ccc1=O)NC1CCCC1 returned ELG1 genotox -0.7%, Rab9 prom act 0.8%, FLuc modulator 4.4% and NPC1 promoter act -3.1%.
`CN(C)c1ccc(/C=N/NC(=O)c2ccccn2)cc1` gave ELG1 genotox 1.16µM*, Rab9 prom act 0.126µM*, FLuc modulator 1.69µM* and NPC1 promoter act 0.501µM*.
Screening CC(=O)Nc1ccc(C(=O)COC(=O)c2ccco2)c(F)c1 returned ELG1 genotox 3.7%, Rab9 prom act -7.7%, FLuc modulator 13.5µM* and NPC1 promoter act -4.1%.
CNC(=O)C1(CC(C)C)C=CCN1C(=O)c1ccccc1 (stereo not given) was read as SMN2 splice enh 2.6%.
Screening O=C(COc1ccc(Cl)cc1)NCCCNC(=O)c1ccncc1 returned ELG1 genotox 1.4%, Rab9 prom act 0.4%, FLuc modulator 0.6% and NPC1 promoter act 0.0%.
For Cc1ccccc1CNC(=O)Cc1ccccc1[N+](=O)[O-] the results were ELG1 genotox inconclusive, SMN2 splice enh 14.1µM*, Rab9 prom act 3.98µM*, FLuc modulator 16.9µM* and NPC1 promoter act inconclusive.
For O=C(Nc1ccc(N2CCOCC2)cc1)c1cnccn1 the results were ELG1 genotox inconclusive, Rab9 prom act 0.316µM*, FLuc modulator 1.9µM* and NPC1 promoter act inconclusive.
For COc1cccc(NC(=O)CN(C)C(=O)CNC(=O)c2ccc(Oc3ccccc3)cc2)c1 the results were ELG1 genotox 5.6%, Rab9 prom act inconclusive, FLuc modulator 6.01µM* and NPC1 promoter act 27.4%.
For O=c1c(CCc2ccccc2)nc2cnc(N3CCOCC3)nc2n1Cc1ccc(F)cc1 the results were SMN2 splice enh -1.8%.
Screening Clc1cccc(CSc2ncn(-c3ccccc3)n2)c1 returned ELG1 genotox inconclusive, SMN2 splice enh inconclusive, Rab9 prom act 22.3%, FLuc modulator 19µM* and NPC1 promoter act 16.0%.
COCCCNC(=O)c1ccc2c3c(onc13)-c1ccccc1C2=O was read as ELG1 genotox -11.3%, Rab9 prom act 0.708µM*, FLuc modulator 6.01µM* and NPC1 promoter act 3.16µM*.
`CCc1ccc(NC(=O)c2noc3c2CCC3)cc1` gave ELG1 genotox 0.82µM*, SMN2 splice enh 12.6µM*, Rab9 prom act 0.562µM*, FLuc modulator 0.675µM* and NPC1 promoter act 1µM*.
For CC1=NN(c2nc(-c3ccc(C)cc3)cs2)C(=O)C1N=Nc1cccc(O)c1 (stereo not given) the results were ELG1 genotox -12.8%, SMN2 splice enh -41.1%, Rab9 prom act -6.4%, FLuc modulator inconclusive and NPC1 promoter act 2.1%.
